# STK33 kin inh – human STK33 kinase inhibition | Q9BYT3 | ADP-Glo luminescence, MBP substrate | inhibition, % at 12.5 µM | actives 0.44% (n = 27,000) | AID 2322; in the data active = inhibition above about 20%; inconclusive = no clear call, values can overlap the other calls
# Target sequence (Q9BYT3 whole entry, looked up): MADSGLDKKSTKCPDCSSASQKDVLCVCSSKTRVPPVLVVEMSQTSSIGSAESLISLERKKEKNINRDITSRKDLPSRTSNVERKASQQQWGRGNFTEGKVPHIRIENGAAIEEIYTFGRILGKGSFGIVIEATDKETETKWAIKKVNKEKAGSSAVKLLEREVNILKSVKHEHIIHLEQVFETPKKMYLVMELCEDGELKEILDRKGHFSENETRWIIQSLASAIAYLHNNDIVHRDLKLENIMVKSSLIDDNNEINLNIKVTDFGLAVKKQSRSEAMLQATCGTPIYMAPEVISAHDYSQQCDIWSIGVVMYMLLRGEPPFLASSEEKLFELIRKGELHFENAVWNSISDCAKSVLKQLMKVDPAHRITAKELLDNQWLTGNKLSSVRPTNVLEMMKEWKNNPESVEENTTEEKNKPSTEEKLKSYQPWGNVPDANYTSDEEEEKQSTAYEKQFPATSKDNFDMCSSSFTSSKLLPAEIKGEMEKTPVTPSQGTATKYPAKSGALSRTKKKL
# NOMO-1 viab – STK33 inhibitor candidate reducing NOMO-1 cell viability | NOMO-1 AML viability, CellTiter-Glo luminescence, 72 h | actives 7.5% (n = 37,000) | AID 2330 | inhibition, % (concentration not given with the values); in the data active = inhibition above about 80%; inconclusive = no clear call, values can overlap the other calls
# PD-1 reversal – activators reversing PD-1 mediated T-cell inhibition; primary human CD4 T cells, PD-L1 beads, CellTiter-Glo 96 h; activation, % (no concentration beside the values); 29,000 tested, under 10 active; AID 2316; call rule not given here
# Numbers stand for hits; i = inactive; ? = inconclusive; nt = no result shown. Shown is part of a subset that was picked to be rich in hits.
SMILES,STK33 kin inh,NOMO-1 viab,PD-1 reversal
C[C@H]1CN([C@@H](C)CO)C(=O)c2cccc(NC(=O)Nc3ccc(F)cc3)c2O[C@H]1CN(C)Cc1ccc(C(=O)O)cc1,nt,i,i
COc1cc(NC(=O)C(C)Oc2ccc(Cl)cc2C)c(C(=O)O)cc1OC (stereo unspecified),i,i,nt
O=C(Nc1ccccc1)C1CCCCC1,nt,i,i
Cc1ccc(S(=O)(=O)Nc2ccc3c(c2)C(=O)N([C@H](C)CO)C[C@H](C)[C@H](CN(C)Cc2ccc(Cl)c(Cl)c2)OCCCC[C@@H](C)O3)cc1,i,111,i
Cc1ccc(-n2c(SCC(=O)Nc3c(Cl)cccc3Cl)nnc2-c2ccncc2)cc1,i,i,nt
COc1ccc(S(=O)(=O)Nc2ccc3c(c2)C(=O)N([C@H](C)CO)C[C@@H](C)[C@H](CN(C)Cc2ccc(Oc4ccccc4)cc2)O3)cc1,i,105,i
COc1ccccc1CNc1cc(-c2nn3c(C)nnc3s2)ccc1C,i,i,nt
COc1ccc(-c2nc(SCC(=O)N3c4ccccc4Sc4ccccc43)n[nH]2)cc1,i,i,nt
C[C@@H]1O[C@@H](O[C@@H]2[C@@H](O)[C@H](OC(=O)[C@]34CCC(C)(C)CC3C3=CCC5[C@@]6(C)CC[C@H](OC7OC(CO)C(OC8OCC(O)C(O)C8O)C(O)C7O)C(C)(C)C6CC[C@@]5(C)[C@]3(C)CC4O)O[C@H]2CO)[C@H](O)[C@H](O)[C@H]1O[C@H]1OC[C@](O)(CO)[C@H]1O (stereo partly specified),i,95,i
Cc1ccc(-n2ncc(C(=O)NCc3ccccn3)c2NC(=O)c2ccco2)cc1C,i,i,i
CCOc1ccc(NC(=O)CSc2ncccn2)cc1,i,i,i
COc1cc(C[C@H]2C(=O)OC[C@@H]2Cc2ccc(O[C@@H]3O[C@H](CO)[C@@H](O)[C@H](O)[C@H]3O)c(OC)c2)ccc1O,i,i,i
Cc1cc(Cl)ccc1NC(=O)CN1CCC(C(N)=O)(N2CCCCC2)CC1,i,i,i
C[C@H]1CN([C@@H](C)CO)C(=O)c2cccc(NC(=O)c3cnccn3)c2O[C@@H]1CN(C)Cc1ccc(C(=O)Nc2ccccc2N)cc1,nt,108,i
CC(NC(=O)COc1ccc(Cl)cc1Cl)C(=O)O (stereo unspecified),i,i,nt
Cc1ccc(S(=O)(=O)c2nc(-c3ccccc3)oc2NCCN2CCOCC2)cc1,i,i,nt
CC(=O)N1c2ccccc2C(=O)C1NC(N)=S (stereo unspecified),nt,i,i
COc1ccc(NC(=O)Nc2ccc3c(c2)CC(=O)N([C@H](C)CO)C[C@H](C)[C@H](CN(C)Cc2ccc(-c4ccccc4)cc2)O3)cc1,i,i,i
CC(C)Oc1cccc(-c2cc(C(=O)NCc3ccco3)c3ccccc3n2)c1,i,i,nt
CCN1/C(=C/C2=CC(=O)CC(C)(C)C2)Sc2ccccc21,nt,113.2,i
C[C@H]1CN([C@@H](C)CO)C(=O)c2cccc(NC(=O)Nc3ccc(F)cc3)c2O[C@@H]1CN(C)Cc1ccc2c(c1)OCO2,nt,i,i
Cc1cc(C(=O)CSc2ncnc3sc4c(c23)CCCC4)c(C)n1Cc1ccco1,nt,i,i
O=c1c(N2CCOCC2)nnc2sc3ccccc3n12,nt,i,i
CC1(C)CC[C@]2(C(=O)O)CC[C@]3(C)C(=CCC4[C@@]5(C)CC[C@H](O[C@@H]6OC[C@H](O)[C@H](O)[C@H]6O)[C@@](C)(CO)C5CC[C@]43C)C2C1 (stereo partly specified),i,120,i
CCCCCCCC(O)C(O)C1CC(OC)=CC(=O)O1 (stereo unspecified),i,i,i
SMILES,STK33 kin inh,NOMO-1 viab,PD-1 reversal
COC(=O)COc1cccc(NC(=O)c2ccccc2I)c1,i,109.6,nt
C=CCn1c(-c2cccs2)nc(-c2ccccc2)c1-c1ccccc1,i,121,i
C[C@H](CO)N1C[C@H](C)[C@H](CN(C)Cc2ccc(Oc3ccccc3)cc2)Oc2ccc(NS(=O)(=O)c3ccccc3)cc2C1=O,nt,?,i
Cc1ccc(NC(=O)CSc2n[nH]c(-c3ccccc3Cl)n2)cc1C,i,i,nt
C[C@@H]1CCCCO[C@H](CN(C)Cc2ccc(C(F)(F)F)cc2)[C@@H](C)CN([C@H](C)CO)C(=O)c2cc(NC(=O)CCCCCC(=O)Nc3ccccc3N)ccc2O1,nt,131.2,i
O=C1SC(=S)N/C1=C/c1cccc(O)c1,nt,i,i
CC(=O)N1N=C2c3ccccc3CCC2C1c1cccs1 (stereo unspecified),nt,i,i
COc1ccc(S(=O)(=O)Nc2ccc3c(c2)C(=O)N([C@@H](C)CO)C[C@@H](C)[C@H](CN(C)Cc2ccc(Oc4ccccc4)cc2)O3)cc1,i,108,i
C[C@@H]1CN([C@@H](C)CO)C(=O)Cc2cc(NS(=O)(=O)c3ccccc3)ccc2O[C@@H]1CN(C)Cc1ccc(-c2ccccc2)cc1,i,i,i
C[C@H]1CN([C@@H](C)CO)C(=O)Cc2cc(NC(=O)c3ccncc3)ccc2O[C@H]1CN(C)Cc1ccc(C(=O)Nc2ccccc2N)cc1,nt,126,i
Cc1ccc(C(=O)Nc2sc3c(c2C#N)CCCC3)cc1S(=O)(=O)N1CCOCC1,i,i,i
Cc1cccc(N=Cc2c(O)n(-c3ccccc3)c(=O)c3ccccc23)c1,nt,91,i
COc1ccc(C[C@H](N)C(=O)N[C@H]2[C@@H](O)[C@H](n3cnc4c(N(C)C)ncnc43)O[C@@H]2CO)cc1,i,120,nt
C[C@@H]1CN([C@H](C)CO)C(=O)c2cccc(NC(=O)Nc3ccccc3)c2O[C@@H]1CN(C)C(=O)Nc1ccc(C(F)(F)F)cc1,nt,i,i
COC(=O)c1c(NC(=O)COc2ccccc2)sc(C)c1-c1ccccc1,i,i,i
CCC(=O)N1CCN(c2ccc(Cl)cc2NC(=O)COc2cc(C)cc(C)c2)CC1,i,i,i
COc1ccc(CN(C)C[C@@H]2Oc3ccc(NC(=O)CCCCCC(=O)Nc4ccccc4N)cc3CC(=O)N([C@@H](C)CO)C[C@@H]2C)cc1,nt,127,i
C[C@H](CO)N1C[C@H](C)[C@H](CN(C)Cc2ccc(C(=O)Nc3ccccc3N)cc2)Oc2c(NS(C)(=O)=O)cccc2C1=O,nt,i,i
COc1ccc(S(=O)(=O)Nc2ccc3c(c2)C(=O)N([C@H](C)CO)C[C@H](C)[C@@H](CN(C)Cc2ccc(C(=O)Nc4ccccc4N)cc2)O3)cc1,nt,i,i
C[C@@H]1CCCCO[C@H](CN(C)Cc2ccc(Cl)c(Cl)c2)[C@@H](C)CN([C@H](C)CO)C(=O)c2cc(NS(=O)(=O)c3cccs3)ccc2O1,i,i,nt
CC(C)NC(=O)Nc1ccc2c(c1)C(=O)N([C@@H](C)CO)C[C@@H](C)[C@H](CN(C)Cc1ccc(C(=O)Nc3ccccc3N)cc1)O2,nt,i,i
O=[N+]([O-])c1ccc(O)c(C(c2c[nH]c3ccccc23)c2c[nH]c3ccccc23)c1,i,i,i
OC(c1ccccc1)c1oc2ccccc2c1-c1cnn(-c2ccccc2)c1 (stereo unspecified),i,112,i
COc1ccc(CN(C)C[C@@H]2Oc3c(NC(=O)Nc4ccc(OC)cc4)cccc3C(=O)N([C@H](C)CO)C[C@@H]2C)cc1,nt,i,nt
COc1ccc(CN(C)C[C@@H]2Oc3ccc(NC(=O)CCCCCC(=O)Nc4ccccc4N)cc3CC(=O)N([C@H](C)CO)C[C@@H]2C)cc1,nt,124,i
C[C@H]1CN([C@@H](C)CO)C(=O)c2cccc(NC(=O)Nc3ccc(F)cc3)c2O[C@H]1CN(C)Cc1ccc(C(=O)Nc2ccccc2N)cc1,nt,127,i
C[C@H](CO)N1C[C@H](C)[C@H](CN(C)Cc2ccc(C(=O)Nc3ccccc3N)cc2)Oc2ccc(NC(=O)Cn3cnnn3)cc2CC1=O,nt,96.6,i

# Compound activity: PubChem, Broad Institute
